Assay results reported in PubChem BioAssay.
Values joined by “and” are separate entries in the source; they are usually repeats but may differ in a detail not shown here. Equal values may be shown once. Active and inactive are the calls of the source.

Columns and labels:
[1] = anti-His antibody binders, primary screen, artefact control for SMM control protein annotation, biochemical, small-molecule microarray, 635 nm fluorescence (AID 1128); settings: anti-His Alexa647 antibody binding, higher = more signal;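 note: score merges feature fluorescence with signal-to-noise for each printed compound spot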
[2] = system: Human papillomavirus type 1a E7 protein (residues 1-88); assay: HPV1a E7 small-molecule binders, primary screen, biochemical, small-molecule microarray, residues 1-88, 635 nm (AID 1129); settings: small-molecule microarray binding, fluorescence 635 nm; higher = more signal
[3] = target: Focal adhesion kinase 1 (Homo sapiens) (UniProt Q05397); assay: small-molecule microarray binders of FAK, primary screen, biochemical, 635/667 nm fluorescence, BSA, DTT (AID 1130); settings: PTK2 binding, 635 nm fluorescence, higher = more signal;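 note: composite of spot emission at 667 nm and signal to noise over triplicate slides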
Focal adhesion kinase 1 (Homo sapiens), sequence (Q05397 whole entry, looked up): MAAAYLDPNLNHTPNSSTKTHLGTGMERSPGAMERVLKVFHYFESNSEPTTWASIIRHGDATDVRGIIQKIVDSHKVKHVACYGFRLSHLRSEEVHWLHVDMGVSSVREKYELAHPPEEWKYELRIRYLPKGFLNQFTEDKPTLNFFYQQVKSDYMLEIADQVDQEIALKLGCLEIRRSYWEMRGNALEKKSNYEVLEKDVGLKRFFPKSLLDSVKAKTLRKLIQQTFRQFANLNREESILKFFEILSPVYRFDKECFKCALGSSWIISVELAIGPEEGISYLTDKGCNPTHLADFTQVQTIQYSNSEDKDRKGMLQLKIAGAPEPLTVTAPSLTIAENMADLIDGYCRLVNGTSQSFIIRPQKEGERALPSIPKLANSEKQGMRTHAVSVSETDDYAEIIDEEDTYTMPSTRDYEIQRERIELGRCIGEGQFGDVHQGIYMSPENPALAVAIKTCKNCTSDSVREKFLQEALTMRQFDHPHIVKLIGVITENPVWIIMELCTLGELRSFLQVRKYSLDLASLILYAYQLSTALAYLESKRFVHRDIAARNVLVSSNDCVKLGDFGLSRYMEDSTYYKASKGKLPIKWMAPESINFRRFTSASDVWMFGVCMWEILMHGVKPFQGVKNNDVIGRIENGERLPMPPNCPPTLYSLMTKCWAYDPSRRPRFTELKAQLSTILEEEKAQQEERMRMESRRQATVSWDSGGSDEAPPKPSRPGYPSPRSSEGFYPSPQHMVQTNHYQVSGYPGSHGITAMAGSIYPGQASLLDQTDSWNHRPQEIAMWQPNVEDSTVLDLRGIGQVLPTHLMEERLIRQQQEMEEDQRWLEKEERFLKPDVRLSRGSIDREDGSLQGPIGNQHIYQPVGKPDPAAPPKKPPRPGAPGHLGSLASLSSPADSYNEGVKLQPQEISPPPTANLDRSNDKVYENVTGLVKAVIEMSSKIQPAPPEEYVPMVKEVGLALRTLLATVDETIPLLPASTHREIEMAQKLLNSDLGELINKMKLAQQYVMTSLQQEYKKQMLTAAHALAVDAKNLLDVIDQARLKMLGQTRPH

[4] = system: Fibrinogen (Alexa647-labelled); assay: fibrinogen binders on compound microarrays, profiling panel, artefact control for SMM control-protein annotation, biochemical, small-molecule microarray, 635/667 nm fluorescence (AID 1131); settings: fibrinogen-A647 binding fluorescence, higher = more signal;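 note: z-score merges 667 nm fluorescence with per-spot signal-to-noise over triplicate slides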
[5] = target: Follistatin (Homo sapiens) (UniProt P19883); assay: follistatin binders on small-molecule microarrays, primary screen, biochemical, small-molecule microarray, 635/667 nm fluorescence (AID 1132); settings: FST binding, 635 nm fluorescence, higher = more signal
Follistatin (Homo sapiens), sequence (P19883 whole entry, looked up): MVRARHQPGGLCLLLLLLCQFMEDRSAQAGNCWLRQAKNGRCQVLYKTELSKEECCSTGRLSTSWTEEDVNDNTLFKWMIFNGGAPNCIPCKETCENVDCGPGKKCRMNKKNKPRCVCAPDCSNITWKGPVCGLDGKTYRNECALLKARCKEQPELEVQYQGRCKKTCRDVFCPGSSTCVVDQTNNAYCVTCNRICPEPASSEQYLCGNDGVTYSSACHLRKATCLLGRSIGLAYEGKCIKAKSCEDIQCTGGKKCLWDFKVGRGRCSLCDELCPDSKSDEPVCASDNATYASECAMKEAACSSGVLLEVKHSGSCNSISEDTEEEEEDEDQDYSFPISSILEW

[6] = target: Fibroblast growth factor 2 (Homo sapiens) (UniProt P09038); assay: FGF2 binders on small-molecule microarrays, primary screen, biochemical, small-molecule microarray, 635/667 nm fluorescence (AID 1133); settings: small-molecule microarray binding, FGF2, fluorescence 635/667; higher = more signal
Fibroblast growth factor 2 (Homo sapiens), sequence (P09038 whole entry, looked up): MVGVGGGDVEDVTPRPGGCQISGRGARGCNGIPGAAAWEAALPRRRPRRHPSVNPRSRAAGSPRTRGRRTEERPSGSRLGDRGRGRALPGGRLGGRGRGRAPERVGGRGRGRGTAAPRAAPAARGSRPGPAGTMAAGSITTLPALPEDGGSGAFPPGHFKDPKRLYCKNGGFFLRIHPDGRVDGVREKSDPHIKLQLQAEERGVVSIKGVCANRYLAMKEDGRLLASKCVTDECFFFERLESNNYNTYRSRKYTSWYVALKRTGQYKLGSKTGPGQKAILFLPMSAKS

[7] = mitochondrial membrane potential change in A549 cells, profiling panel, cell-based, JC-1 fluorescence, basal, 24 h, 100 nL (AID 1138); settings: higher = more signal;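 note: A549 lung adenocarcinoma cells under basal conditions with no added stimulus; test concentration not given here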
[8] = system: Lefty1; assay: Lefty1 binders on small-molecule microarrays, primary screen, biochemical, small-molecule microarray, 635/667 nm fluorescence (AID 1139); settings: small-molecule microarray binding, fluorescence 635/667; higher = more signal
[9] = system: wheat germ agglutinin (Triticum aestivum), Alexa647-labelled; assay: wheat germ agglutinin binders on compound microarrays, profiling panel, artefact control for SMM control-protein annotation, biochemical, small-molecule microarray, 635/667 nm fluorescence (AID 1140); settings: WGA-A647 binding, 635 nm fluorescence, higher = more signal;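 note: score merges 667 nm feature emission with signal to noise over triplicate slides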
[10] = target: Luciferin 4-monooxygenase (Photinus pyralis) (UniProt P08659); assay: firefly luciferase enzyme inhibitors, primary screen, biochemical, luminescence, purified enzyme, 2006 set (AID 1141); settings: SteadyGlo luminescence, 30 min, higher = more signal, called active from +8 up or from −8 down;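 note: cell-free assay with purified firefly luciferase at 100 ng per well in PBS; test concentration not given here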
Luciferin 4-monooxygenase (Photinus pyralis), sequence (P08659 whole entry, looked up): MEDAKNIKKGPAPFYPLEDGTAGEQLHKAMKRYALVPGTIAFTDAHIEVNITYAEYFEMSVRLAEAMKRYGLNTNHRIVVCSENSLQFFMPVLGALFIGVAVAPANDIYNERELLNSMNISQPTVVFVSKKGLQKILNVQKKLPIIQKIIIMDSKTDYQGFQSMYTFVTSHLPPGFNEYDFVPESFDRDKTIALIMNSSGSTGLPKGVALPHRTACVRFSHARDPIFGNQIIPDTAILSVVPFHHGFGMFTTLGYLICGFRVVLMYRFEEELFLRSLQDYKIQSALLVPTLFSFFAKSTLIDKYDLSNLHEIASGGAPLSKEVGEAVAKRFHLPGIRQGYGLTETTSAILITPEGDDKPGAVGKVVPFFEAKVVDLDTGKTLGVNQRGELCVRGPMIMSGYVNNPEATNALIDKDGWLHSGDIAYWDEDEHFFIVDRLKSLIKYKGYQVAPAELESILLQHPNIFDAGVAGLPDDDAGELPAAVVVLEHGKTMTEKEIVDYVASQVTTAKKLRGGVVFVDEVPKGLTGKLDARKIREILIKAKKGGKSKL

SMILES | composite z-score [1] | composite z-score [2] | composite z-score [3] | composite z-score [4] | composite z-score [5] | composite z-score [6] | z-score [7] | composite z-score [8] | composite z-score [9] | z-score [10]
C[N+](C)(C)CCCCCCNC(=O)[C@H]1C[C@H]2C(=O)N[C@@H](CCCC[N+](C)(C)C)C(=O)N2[C@H]1c1cccc(OCCO)c1 | 1.91 and 1.46 | 0.516 and -0.266 | -0.063 and 0.0884 | 0.638 and -0.338 | 1.39 and 1.43 | 1.82 and 1.66 | 0.357 and -0.307 | 1.59 and 0.768 | 0.348 and 0.29 | -0.0709 (inactive) and 0.15 (inactive)
C=CC[C@@H](O)c1ccc(OCCO)cc1 | 0.7 and -0.687 | 0.301 and -0.59 | -0.595 and -0.79 | -1.34 and -0.494 | 0.716 and -0.517 | -0.418 and -1.58 | 0.856 and 0.491 | -0.146 and -0.805 | -0.455 and 0.763 | -6.43 (inactive) and -6.38 (inactive)
C=CCN(C(=O)C(c1cccs1)N(C(=O)/C=C\C(=O)O)c1c(Cl)cccc1CO)C(C)(C)C (stereo not given) | 0.28 and -0.668 | -1.4 and -1.02 | -0.513 and -0.619 | -2.69 and -1.15 | -1.48 and -1.81 | -2.01 and -2.33 | 0.674 and 0.368 | -1.96 and -2.54 | -0.543 and -1 | -0.242 (inactive) and -0.42 (inactive)
CC(C)=NOC[C@@H](O)COCc1ccco1 | 1.27 | -1.73 | -0.395 | -1.83 | 0.112 | 0.782 | 0.354 | -0.181 | -0.988 | -1.28 (inactive)
C=CCN(C(=O)C1N(CCCCCCO)C(=O)C2C(C(=O)O)C3C=CC21O3)c1ccc(OC)cc1 (stereo not given) | -1.91 and -1.82 | -1.26 and -1.68 | 0.85 and -0.212 | -1.05 and -2.02 | -1.83 and -1.96 | -2.95 and -1.96 | 1.34 and 0.478 | -2.4 and -2.28 | -0.537 and -0.483 | -1.09 (inactive) and -1.38 (inactive)
C=CCN(C(=O)C(c1cccs1)N(C(=O)/C=C\C(=O)O)c1ccc(CCO)cc1)c1ccc(OC)cc1 (stereo not given) | 0.502 and -2.51 | -0.979 and -1.34 | 0.32 and -0.445 | -1.36 and -2.21 | -1.14 and -3.18 | -2.42 and -2 | 0.413 and 1.3 | -0.91 and -2.42 | -0.4 and -0.894 | -1.62 (inactive) and -1.01 (inactive)
O=C1[C@H]2[C@H]3[C@H](O)[C@H](O)CC(=NOCc4ccccc4)[C@H]3CC[C@H]2C(=O)N1Cc1ccccc1 | 0.17 | -0.137 | -0.0933 | -0.908 | 0.659 | 0.327 | -0.901 | 0.374 | 0.0116 | 0.983 (inactive)
C[C@@H](ON=C1[C@H]2CCn3c(=O)n(-c4ccccc4)c(=O)n3[C@H]2[C@H](O)[C@@H]2O[C@H]12)c1cn([C@H](CO)Cc2ccccc2)nn1 | 2.66 | 0.23 | -0.109 | 0.343 | 0.523 | 0.185 | -0.546 | 0.467 | -0.424 | -0.116 (inactive)
